SMILES strings stand for the structures. The panel holds about 83,000 compounds, 20% with a hit somewhere; the sample as a whole holds those more often.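 For each line, cells grew in 96-well plates with the test compound present at a single concentration for 48 hours.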 Values without a mark were called inactive. Activity calls are given as the source filed them. The calls were made as follows: active = growth percent below 10; inactive = the rest.

Some test systems named below: NCI-H23 lung; NCI-H226 lung; NCI-H322M lung; HOP-62 NSCLC; NCI-H460 lung; HOP-92 NSCLC; NCI-H522 lung; A549/ATCC NSCLC; 786-0 renal; COLO 205 colon; DU-145 prostate; K-562 leukemia; MALME-3M melanoma; MDA-MB-231 breast; RXF 393 renal; SF-268 CNS; SF-295 CNS; SF-539 CNS; UACC-257 melanoma; M14 melanoma.
What all share (assay): NCI-60 one-dose screen, 48 h (100 = growth as untreated, 0 = no growth, -100 = all killed)
What all share (conditions): 10 µM unless noted

As to `CCCCNC(=O)c1ccc2c(c1)nc(-c1ccccc1)n2C1CCCCC1`, the growth with NCI-H23 lung was 92.3%; in the experiment on NCI-H226 lung it was 109%; with NCI-H322M lung it was 90.5%; in the experiment with HOP-62 NSCLC, 77.3%; in the experiment with NCI-H460 lung, 109%; in the experiment with HOP-92 NSCLC it was 105%. Moreover, the growth was 80.9% in the experiment on NCI-H522 lung; 95.9% in the experiment with A549/ATCC NSCLC; 92.7% with 786-0 renal; 88.9% in the experiment with COLO 205 colon; 103% in the experiment on DU-145 prostate; 75.8% in the experiment with K-562 leukemia. Besides, the growth in the experiment on MALME-3M melanoma is 100%; in the experiment on MDA-MB-231 breast, 96.1%; with RXF 393 renal, 120%; in the experiment on SF-268 CNS, 104%; in the experiment with SF-295 CNS, 95.4%; in the experiment on SF-539 CNS, 105%. The results for the growth in the experiment on UACC-257 melanoma and in the experiment with M14 melanoma were 109% and 89.8%, respectively.

With `COc1cc(Cc2cc(OC)c(O)c(OC)c2)cc(OC)c1O`, the growth in the experiment with NCI-H23 lung is 87.6%; in the experiment on NCI-H226 lung, 106%; in the experiment with NCI-H322M lung, 94.2%; in the experiment on HOP-62 NSCLC it was 88.9%; in the experiment with NCI-H460 lung, 99.1%; with HOP-92 NSCLC, 89.6%. Besides, the growth was 56.5% in the experiment with NCI-H522 lung; 84.1% in the experiment on A549/ATCC NSCLC; 107% in the experiment with 786-0 renal; 109% in the experiment on COLO 205 colon; 117% in the experiment on DU-145 prostate; 20.1% in the experiment with K-562 leukemia. The growth is 86% in the experiment on MALME-3M melanoma; 95.2% with MDA-MB-231 breast; 86.3% with RXF 393 renal; 105% with SF-268 CNS; 62.2% in the experiment on SF-295 CNS; 101% in the experiment with SF-539 CNS. Also, the growth was 89.3% with UACC-257 melanoma and 75.3% in the experiment on M14 melanoma.

With `O=CCCCOCc1ccccc1`, the growth is 96.4% in the experiment on NCI-H23 lung; 96.5% in the experiment with NCI-H226 lung; 110% with NCI-H322M lung; 93.2% with HOP-62 NSCLC; 107% in the experiment on NCI-H460 lung; 90.6% in the experiment with HOP-92 NSCLC. In addition, the growth is 88.5% in the experiment with NCI-H522 lung; 95.3% in the experiment with A549/ATCC NSCLC; 98.4% with 786-0 renal; 109% in the experiment on COLO 205 colon; 102% with DU-145 prostate; 104% in the experiment on K-562 leukemia. For the same molecule, the growth was 95.8% with MALME-3M melanoma; 101% in the experiment on MDA-MB-231 breast; 113% in the experiment on RXF 393 renal; 103% in the experiment on SF-268 CNS; 95.1% in the experiment on SF-295 CNS; 101% in the experiment on SF-539 CNS. Besides, the figures for the growth in the experiment with UACC-257 melanoma and in the experiment with M14 melanoma were 103% and 96.4%, respectively.

`ClCCn1cnc2c(SCc3ccccc3)ncnc21`: the growth is 72.4% with NCI-H23 lung; 65.4% in the experiment with NCI-H226 lung; 75.3% in the experiment on NCI-H322M lung; 66.6% in the experiment on HOP-62 NSCLC; 12.2% in the experiment on NCI-H460 lung; 63.7% with HOP-92 NSCLC. In addition, the growth in the experiment with NCI-H522 lung is 65.8%; in the experiment with A549/ATCC NSCLC it was 40%; in the experiment with 786-0 renal, 64.8%; with COLO 205 colon it was 52.4%; in the experiment on DU-145 prostate, 63.3%; in the experiment on K-562 leukemia, 40.8%. The growth with MALME-3M melanoma is 57.6%; in the experiment on MDA-MB-231 breast it was 75.6%; in the experiment with RXF 393 renal, 87.8%; in the experiment on SF-268 CNS, 67.1%; with SF-295 CNS, 37.6%; in the experiment with SF-539 CNS, 37.3%. Also, the values for the growth in the experiment with UACC-257 melanoma and with M14 melanoma were 62.4% and 71.7%, respectively.

With `CN(C)CCCn1c2c(c3ccncc3c1=O)C(=O)c1ccccc1-2`, the growth with NCI-H23 lung was -23.1% (active); with NCI-H226 lung it was -53.1% (active); in the experiment on NCI-H322M lung, 21.2%; in the experiment on HOP-62 NSCLC it was -11.4% (active); in the experiment with NCI-H460 lung, -9.77% (active); in the experiment with HOP-92 NSCLC, -18.1% (active). The growth was -22.5% (active) in the experiment on NCI-H522 lung; 30.2% in the experiment with A549/ATCC NSCLC; 5.98% (active) in the experiment with 786-0 renal; 10.6% with COLO 205 colon; -8.23% (active) with DU-145 prostate; -61.6% (active) in the experiment with K-562 leukemia. Besides, the growth is -55.8% (active) with MALME-3M melanoma; 8.66% (active) with MDA-MB-231 breast; -15.7% (active) with RXF 393 renal; -15.3% (active) with SF-268 CNS; 1.81% (active) with SF-295 CNS; -17% (active) with SF-539 CNS. Further, the growth is -30.3% (active) with UACC-257 melanoma and -36.5% (active) with M14 melanoma.

With `CC1=C2[C@@H](CC1)[C@]1(C)O[C@@](C3CCNCC3)(C[C@H]1OC(=O)CO)[C@H]2OC(=O)/C=C/c1ccccc1`, the growth in the experiment with NCI-H23 lung was 84.9%; in the experiment on NCI-H226 lung it was 92.3%; in the experiment on NCI-H322M lung, 105%; in the experiment on HOP-62 NSCLC it was 94.5%; in the experiment with NCI-H460 lung, 94.1%; in the experiment with HOP-92 NSCLC it was 71.8%. The growth with NCI-H522 lung is 83.6%; in the experiment on A549/ATCC NSCLC, 92.2%; with 786-0 renal, 86.2%; in the experiment with COLO 205 colon, 87.2%; in the experiment on DU-145 prostate, 101%; in the experiment on K-562 leukemia it was 62.9%. Also, the growth was 81% in the experiment on MALME-3M melanoma; 107% in the experiment with MDA-MB-231 breast; 65.4% in the experiment on RXF 393 renal; 87.7% with SF-268 CNS; 90.9% in the experiment on SF-295 CNS; 91.5% in the experiment on SF-539 CNS. In addition, the growth was 85% in the experiment on UACC-257 melanoma and 83.6% with M14 melanoma.

As for `CC(=O)Nc1sc2c(c1-c1nc3ccccc3s1)CNC2`, the growth was 24.9% in the experiment on NCI-H23 lung; 26% in the experiment on NCI-H226 lung; 14.5% in the experiment on NCI-H322M lung; 18.6% with HOP-62 NSCLC; 8.68% (active) in the experiment on NCI-H460 lung; 0.851% (active) in the experiment on HOP-92 NSCLC. The growth with NCI-H522 lung was -12.5% (active); with A549/ATCC NSCLC, 14.1%; in the experiment on 786-0 renal, 28.4%; with COLO 205 colon, 8.21% (active); in the experiment with DU-145 prostate it was 25.6%; with K-562 leukemia, 13.2%. For the same molecule, the growth in the experiment on MALME-3M melanoma is 19%; with MDA-MB-231 breast, 21.9%; in the experiment with RXF 393 renal, 18%; in the experiment on SF-268 CNS, 40.4%; with SF-295 CNS it was 13.3%; in the experiment on SF-539 CNS it was 28.4%. Further, the growth is 27.6% in the experiment on UACC-257 melanoma and 21.9% with M14 melanoma.

As to `O=C(OCc1ccc2c(Cl)cc(Cl)c(O)c2n1)N1CCN(C(=O)c2cc3ccccc3[nH]2)CC1`, the growth with NCI-H23 lung was 47.1%; in the experiment with NCI-H226 lung, 28.3%; in the experiment on NCI-H322M lung, 37.5%; in the experiment with HOP-62 NSCLC it was 20%; in the experiment on NCI-H460 lung, 12.8%; in the experiment on HOP-92 NSCLC, 14.7%. For the same molecule, the growth was 22.1% with NCI-H522 lung; 10.8% in the experiment on A549/ATCC NSCLC; 44.2% in the experiment with 786-0 renal; 39% with COLO 205 colon; 43.8% with DU-145 prostate; 19.9% with K-562 leukemia. The growth in the experiment on MALME-3M melanoma was 36.8%; with MDA-MB-231 breast it was 44.7%; in the experiment on RXF 393 renal it was 46.5%; with SF-268 CNS, 24.3%; with SF-295 CNS it was 16.1%; in the experiment on SF-539 CNS, 39.8%. Further, the growth with UACC-257 melanoma was 25.5%; in the experiment with M14 melanoma it was 16.9%.

The values above are taken from PubChem BioAssay (NCI).
